# In all, about 69,000 compounds went through this assay and about 8,600 (12%) showed an effect of 50% or more. The entries come from a sample that favours strong results as a whole.
# Tested on: Plasmodium berghei
# Test: Screen against P. berghei liver stage (PbLuc), transformed with Luciferase, at 10uM
# Type: functional, HepG2
# Conditions: tested at 10 uM
row,SMILES,INHIBITION [%]
1,Cc1cc(N2CCCC(c3[nH]ncc3Cc3ccccc3)C2)nc(N)n1 (centres undefined),86.8
2,CC(C)CNC(=O)[C@H]1C[C@H]2CN(Cc3cccnc3)C[C@@H]1O2,65.9
3,Cc1cc(C(=O)N2CCN(c3ccncc3Cl)CC2)n(C)n1,10.3
4,O=C1CC2(CCN(CCCF)CC2)CN1Cc1cc(F)cc(F)c1,75.7
5,c1cnc(NC2COC3(CCN(Cc4nccs4)CC3)C2)cn1 (centres undefined),42.7
6,O=C(NC1CC1)c1cc(NC(=O)N2CCCC(O)C2)ccc1Cl (centres undefined),28.5
7,COCCNC(=O)c1cc(-c2cc[nH]n2)n2ccccc12,-22.5
8,CNc1nccc(-c2cnc3sc(C)c(C)n3c2=O)n1,-4.82
9,CSCCN1C(=O)CC(C)(c2ccc(Br)cc2)C1=O (centres undefined),42.1
10,Cc1oc(-c2nc(C#N)c(NC(C)C)o2)cc1S(=O)(=O)N1CCCC1,34.6
11,COc1ccc(C2CCCN2C(=O)NCCCn2ccnc2)cc1 (centres undefined),54.45
12,CSc1nccn1-c1cccc(C(=O)NCC(F)(F)F)c1,18.2
13,CCn1cc(CN2CCN(Cc3cccc(OC)c3)C(=O)C2)cc1C#N,56.3
14,Cc1cc(C)nc(Nc2cncc(C3CCCN(S(C)(=O)=O)C3)n2)n1 (centres undefined),29.2
15,CC(c1nc(C2CC2)no1)N1CCN(Cc2ccc(C#N)cc2)CC1 (centres undefined),57
16,COc1nccc(C(F)(F)F)c1C(=O)O,4.12
17,NC(=O)C1CCN(C(=O)Cn2ccc3cc(Br)ccc32)CC1,30.6
18,CNC(=O)c1ccc(C(=O)N2CCCC2c2c(C)nn(C)c2C)cn1 (centres undefined),31.2
19,CCOCCn1nc(C)cc1C(=O)N1CC[C@@](O)(COC)C(C)(C)C1,16.2
20,Cc1ccsc1C(CNC(=O)c1cc(=O)[nH]c(=O)[nH]1)N(C)C (centres undefined),-27.5
21,CCN1C[C@H]2CCN(C(=O)c3cc[nH]n3)CC[C@H]2S1(=O)=O,63.5
22,CN(C)C(=O)C1(c2cnccn2)CCCN1C(=O)Cc1ccsc1 (centres undefined),41
23,CC(=O)N(Cc1ncc(C)o1)C1CCN(Cc2cc(C)on2)C1 (centres undefined),-16
24,COc1cccc(CC2CCCN2CCCC#N)c1 (centres undefined),34.1
25,CCc1c(C)nc2cc(C3CCN(CCc4ccccc4)C3)nn2c1O (centres undefined),83.3
26,CCOCC(=O)N1CCC2(CC1)CN(Cc1cccnc1)C(=O)CO2,-47.9
27,Cc1ccc(F)c(C(=O)NC2CCC(N3C(=O)CCC3=O)CC2)c1 (centres undefined),-35

row,SMILES,INHIBITION [%]
1,c1cnn(CC2CCCCN2Cc2noc(C3CC3)n2)c1 (centres undefined),-42.65
2,CCn1nc2c(cc1=O)CN(Cc1nc(-c3cccnc3)no1)CC2,-56.575
3,CC(C(N)=O)S(=O)(=O)Cc1cc(Cl)c2c(c1)OCO2 (centres undefined),16.7
4,Cc1cc(=O)[nH]c(SCC(=O)N(C)CC2Cc3ccccc3CN2C)n1 (centres undefined),50.2
5,Cc1nc(CN(C)C(=O)c2ccc(Cn3cnnn3)cc2)cs1,16.5
6,Cc1nonc1C1CCCN1C(=O)c1cn2ccsc2n1 (centres undefined),-16.6
7,Cc1cnc(C)c(N2CCN(Cc3ccc(C)c(C)c3)CC2)n1,75
8,Cn1cc2c(n1)C(CNCC1CCOCC1)OCC2 (centres undefined),-4.02
9,CN(C)[C@@H]1CO[C@H](CNC(=O)Nc2ccccc2)[C@H]1O,11.6
10,CC(Cn1ccnc1)NC(=O)N1CCN(Cc2ccco2)CC1 (centres undefined),-13.65
11,CCS(=O)(=O)N1Cc2ncn(CC3CC3)c2C(COCC2CC2)C1 (centres undefined),9.51
12,Cc1cc(C)n(CCCNC(=O)[C@@H](C)NC(=O)OC(C)(C)C)n1,15.8
13,CN(CCSc1ccccc1)C(=O)c1cn2c(n1)CNCC2,66.5
14,O=C(C1CC1)N1C[C@H]2CCCN(S(=O)(=O)c3cccc(F)c3)[C@H]2C1,26.97
15,Cc1cccc(CN2CCc3nnc(CN4CCCCC4)n3CC2)n1,-89.8
16,O=C(CSc1ccncc1)N1C[C@@H]2CC[C@H]1CN(Cc1cccnc1)C2,9.54
17,COc1ccccc1NC(=O)NCC(O)c1ccc(F)cc1F (centres undefined),12.7
18,O=C(c1ccccn1)N1C[C@H]2CC[C@@H](C1)N(C(=O)CCc1cccs1)C2,21.8
19,COCCN(C)C1COC2(CCN(Cc3cccc(F)c3)CC2)C1 (centres undefined),26.4
20,O=C1COc2cc(C(=O)NS(=O)(=O)c3ccc(F)cc3F)ccc2N1,33.3
21,COCCN1C[C@H]2CCN(C(=O)Nc3ccccc3C)CC[C@H]2S1(=O)=O,34.6
22,CNc1cc(C2CN(Cc3csc(C)n3)CCO2)nc(C)n1 (centres undefined),41.2
23,CCOc1ncccc1NC(=O)N1CCN(c2cccc(C)c2C)CC1,90.4
24,c1ccc(CN2CCCC3(CCN(Cc4cccs4)C3)C2)nc1 (centres undefined),21.1
25,COC(=O)CC(C)(C)CC(=O)N1CCC(C(F)(F)F)CC1,24.6
26,Cn1cc(CN2CCC(CCC(=O)Nc3ccccc3Cl)CC2)cn1,34
27,CN1CC[C@]2(CN(S(C)(=O)=O)C[C@H]2c2ccccc2)C1=O,48.4

# Reference: ChEMBL document CHEMBL4513216, “Probing the Open Global Health Chemical Diversity Library for Multistage-Active Starting Points for Next-Generation Antimalarials” (ACS Infect Dis, 2020)
